Assay outcomes (PubChem)
AmpC no deterg: qHTS Inhibitors of AmpC Beta-Lactamase (assay without detergent); AmpC nitrocefin hydrolysis, absorbance 480 nm, 0.0001% Triton; Potency, µM (titrated, usually from 57.1 µM), for the others: top-dose activity change, negative = inhibition, actives largely listed as inhibitors; 330,000 tested, 0.52% active;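 note: plate controls were no compound for no effect and no enzyme for full effect; nearly all actives have a fitted effect of over 20% in size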
Target sequence (P00811 whole entry, looked up): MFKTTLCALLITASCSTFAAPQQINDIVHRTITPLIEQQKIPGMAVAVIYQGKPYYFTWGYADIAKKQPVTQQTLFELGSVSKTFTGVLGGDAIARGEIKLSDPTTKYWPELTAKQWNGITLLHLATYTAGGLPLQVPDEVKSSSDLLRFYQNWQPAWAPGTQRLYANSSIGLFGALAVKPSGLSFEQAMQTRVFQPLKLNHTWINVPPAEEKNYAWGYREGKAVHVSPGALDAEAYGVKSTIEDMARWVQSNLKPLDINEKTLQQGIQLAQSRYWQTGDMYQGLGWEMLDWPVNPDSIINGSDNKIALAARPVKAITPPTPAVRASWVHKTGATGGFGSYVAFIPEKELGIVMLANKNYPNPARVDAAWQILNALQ
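AmpC (5.3 nM in the dispensed reagent) in 20 mM phosphate pH 7.0 with 0.01% (detergent screen) or 0.0001% Triton X-100 was preincubated with compounds for 15 min at room temperature. Nitrocefin was then added from an 800 uM solution, and hydrolysis was followed at 480 nm.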
AmpC detergent: qHTS Inhibitors of AmpC Beta-Lactamase (assay with detergent) | Potency, µM (titrated, usually from 114 µM), inactives show at the highest dose activity change, negative = inhibition, usual class: inhibitors | AID 485294, 2010 | 370,000 tested, 0.041% active | P00811 | AmpC hydrolysis of nitrocefin, absorbance 480 nm, 0.01% Triton;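 note: 0% = no-compound wells and -100% = no-enzyme wells; nearly all actives have a fitted effect of over 25% in size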
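20 mM phosphate pH 7.0 + 0.01% (detergent screen) or 0.0001% Triton X-100; 5.3 nM AmpC reagent; cpd preinc 15 min RT; nitrocefin (800 uM stock) to start; A480 q20 s × 4 min; Activity was normalised to no-enzyme and no-compound control wells.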
Sm TGR inh: qHTS Assay for the Inhibitors of Schistosoma Mansoni Peroxiredoxins. AID 485364, 2010. purified TGR, DTNB reduction, TNB absorbance 405 nm. Potency, µM (series often up to 114 µM), for the others: at the top dose activity change, negative = inhibition, usual class: inhibitors. Schistosoma mansoni thioredoxin glutathione reductase (TGR), Q962Y6. 360,000 tested, 3% active; note: nearly all actives have a fitted effect of over 60% in size
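First, TGR (20 nM dispensed) and NADPH were mixed with compound. Second, a 15 min room-temperature incubation followed. Third, further NADPH and then DTNB were added to start the reaction. Finally, TNB absorbance was monitored kinetically.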
* hit, by the source's call; u = inconclusive; x = no result given. The list is not random: actives were taken first. Their share in the collection is about 3.3%. Calls come from the whole dose curve; as a rule, active = well fitted curve in the direction sought with a large enough effect; inconclusive = small, poorly fitted or top-dose-only effect, or another doubt; inactive = no such curve, though single readings can be large; an effect the other way counts as inactive or inconclusive. Unless noted, % is set by controls: 0 for no effect and ±100 for the full control effect; potency is the fitted concentration of half-maximal effect.

SMILES	AmpC no deterg	AmpC detergent	Sm TGR inh
CC(=O)COc1ccc2c(c1C)O/C(=C\c1ccco1)C2=O	47%	10%	20µM*
CCOc1ccc(/C=N/NC(=O)c2cc(-c3ccco3)nc3ccccc23)cc1	-35%	-11%	2%
CCCCC(=O)Nc1cccc(OCc2cc(=O)n3ccccc3n2)c1	x	21%	-1%
CCCNC(=S)Nc1ccc2nc(-c3ccccn3)c(-c3ccccn3)nc2c1	2%	6%	13µM*
O=C(N/N=C/c1ccc(N2CCCCC2)o1)C(O)(c1ccccc1)c1ccccc1	-20%	-10%	22µM*
COCc1cc(CN2CCCC2)c(O)c2ncccc12	64%	-4%	u
Oc1ccc2ccccc2c1C=NC1CCCCC1	-25%	-9%	40µM*
COc1ccccc1/C=C/C(=O)OCC(=O)NCc1ccco1	-15%	-2%	1%
CC1=CC2(O)OCCN(CCO)C2=CC1=O (configuration not stated)	-18%	-5%	20µM*
Cc1nn(C)c(C)c1S(=O)(=O)NC1CCCC1	-13%	-11%	4%
CCOc1ccc(C(=O)CC(C(=O)O)N2CCN(Cc3ccccc3)CC2)cc1 (configuration not stated)	-9%	-2%	7.9µM*
CNc1ccc(Br)cc(C(=O)/C=C/c2cccc(Cl)c2Cl)c1=O	-41%	7%	2.5µM*
N#CC1=C(N)SC(N)=C(C#N)C1c1ccc(C(F)(F)F)cc1	-31%	-14%	-23%
CCOc1ccccc1N(C)C(=O)NCc1noc2ccccc12	x	8%	5%
COCCCNC(=O)CS(=O)Cc1nc(-c2cccc(C)c2)oc1C (configuration not stated)	x	4%	u
O=C(CCC(=O)N1CCN(c2cccc(Cl)c2)CC1)c1cccs1	-9%	5%	0%
CCCOc1ccc(C2NC(=S)NC(C)=C2C(=O)c2ccccc2)cc1OC (configuration not stated)	u	-10%	-4%
CC1(C)CC(=O)C(C=NCCN2CCN(C(=O)NC34CC5CC(CC(C5)C3)C4)CC2)=C(O)C1	148%	-2%	35µM*
CN(C(=O)c1cncc(Br)c1)c1c(N)n(Cc2ccccc2)c(=O)[nH]c1=O	-18%	1%	-1%
O=C(O)c1ccccc1-n1ncc2c1/C(=C/c1ccc(Cl)cc1)CC2	-30%	4%	14µM*
Cc1ccc(-n2c(=O)[nH]c3c(C(N)=O)nc(CC(C)C)nc32)cc1	-7%	u	1%
CC1(C)Cc2c(cnn2-c2ccc(F)cc2)C(NC(=O)c2ccc(=O)oc2)C1 (configuration not stated)	-3%	4%	3%
c1coc(-c2nc3n(n2)C2(CCCCC2)[C@@H]2CCCC[C@@H]2N3)c1	x	7%	u
O=C(O)Cc1ccc2c(c1)N(S(=O)(=O)c1cccs1)CC(C(=O)O)O2 (configuration not stated)	-9%	7%	11%
COc1ccc(C2=CC3=C(Br)C(=O)C(C)(OC(=O)c4ccco4)C(=O)C3=CO2)cc1 (configuration not stated)	-28%	-3%	5µM*
SMILES	AmpC no deterg	AmpC detergent	Sm TGR inh
Cc1cc(C)n(CCNC(=O)CC2C(=O)NCCN2Cc2ccccc2C(F)(F)F)n1 (configuration not stated)	96%	4%	35µM*
O=C(CNC(=O)c1ccc(Br)cc1)c1ccc(Br)cc1	-43%	-3%	8%
O=C(CC(C(=O)O)P(=O)(c1ccccc1)c1ccccc1)c1ccc(Br)cc1 (configuration not stated)	-26%	0%	28µM*
CC(C)c1cnc2c(c1SCc1cccc(F)c1)c(=O)n(C)c(=O)n2C	x	8%	3%
COc1ccccc1C1C=C(c2ccc(Cl)cc2)Nc2nc(N3C(=O)CCC3=O)nn21 (configuration not stated)	23%	-19%	0%
N#Cc1ccccc1S(=O)(=O)N1CCN(CC(O)COc2ccccc2F)CC1 (configuration not stated)	25%	2%	-13%
Cc1cc(C(=O)NCc2ccco2)c2ccccc2n1	-18%	1%	44%
Cc1ccc(C(=O)O)cc1NC(=S)NC(=O)c1ccc(-c2ccccc2)cc1	-15%	6%	u
CC(C)c1c(C(=O)N/N=C/c2cccc(OCc3ccccc3)c2)nnn1-c1nonc1N	-40%	-7%	6%
Cc1cc2oc(C(=O)Nc3nonc3C)c(C)c2cc1Cl	-8%	7%	3%
